# Source: the supplement of paper PMC10338343
# ± gives the standard deviation. In all, about 6,600 sequences were measured (“pre-steady-state target cleavage rate”: median about 0.07, highest 2% from about 0.72 on). This is one part of a sample in which the highest values are shown more often than they occur.
# System: MIWI (PIWIL1) piRISC loaded with Kctd7 piRNA (30 nt)
# Test: pre-steady-state target cleavage rate (min^-1); MIWI and MILI are mouse PIWI proteins and EfPiwi is from a freshwater sponge; tags in brackets are library labels; higher = faster piRNA-guided slicing of the target
# Conditions: guide: Kctd7 piRNA 5'p-UGUUAAUCUCUCAGAGAAGGUGACAGUGAU; auxiliary factor: 500 nM mouse GTSF1
# Experimental: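 Cleave-'n-Seq: a library of target RNAs (target site embedded in constant flanks, ACAGCATTCCGCGTTAGTGATATCCG... 5' flank; DNA-blocked outside the site) at 0.1 nM was incubated with 1 nM active mouse MILI or MIWI piRISC (synthetic 5'-monophosphorylated piRNA guide) with or without 500 nM mouse GTSF1 at 33 °C for 1 min to 16 h. Uncleaved targets were sequenced and normalised to non-target controls, and the pooled three trials were fitted to a burst-and-steady-state model to give the pre-steady-state cleavage rate (min^-1; k3 is constrained to at most 1e-4). Sequence is the target site only; target names encode pairing extent (gX:gY) and contiguous / 1-mismatch / 2-mismatch / bulge geometry. Fits with R² ≤ 0 are excluded.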
row,Sequence,pre-steady-state target cleavage rate
1,UAGACUGUCACCUUCUCUGAGAGAUUAACCA,0.648 ± 0.054
2,UACCUGUCACCUUCUCUGAGAGAUUAACA,0.773 ± 0.051
3,AACACUGUCACCAUCUCUGAGAGAUUAACA,0.77 ± 0.035
4,UAGACUGUCACUCUUCUCUGAGAGAUUAACA,0.457 ± 0.032
5,UACACUCUCACCUUCUCUGAGAGAUUAACA,0.444 ± 0.031
6,UAGUGAGUCACCUUGCUCUGAGAGAUUAACA,0.332 ± 0.07
7,AUCACUGUCAGCUUCUCUGAGAGUUUAACA,0.149 ± 0.018
8,UACACUCUCACCUUCUCUGUGAGAUUAACA,0.141 ± 0.014
9,UAGUGUCUCACCUUCUCUGAGAGAUUAUCA,0.239 ± 0.033
10,UAGUCUGUCACGCUUCUCUGAGAGAUUAACA,0.506 ± 0.025
11,UAGACUGUCGCCUUCUCUGAGAGAUUAACA,0.822 ± 0.064
12,UAGAGUGUCACCUUCUCUGAGAGAUAAACA,0.362 ± 0.038
13,UAGUGUCUCAGCUUCUCUGAGAGAUUAACA,0.437 ± 0.031
14,UACACUGACACCUUCUCUGAGAGAUUUUGA,0.0697 ± 0.019
15,UAGUCUGUCACCAUCUCUGAGAGAUUAACA,0.667 ± 0.038
16,AUCACUGUCACCUUCUCCUGAGAGAUUAACA,0.645 ± 0.17
17,UAGUCUUUCACCUUCUCUGAGAGAUUAACA,0.265 ± 0.015
18,UAGACUGUCAGCUUCUCUGUGAGAUUAACA,0.198 ± 0.0095
19,AUCACGUCACCUUCUCUGAGAGAUUAACA,0.732 ± 0.041
20,AUCACUGUCACCUUUCUGAGAGAUUAACA,0.532 ± 0.025
21,UACACUGUCACCUUCUCUGUCAGAUUAACA,0.0245 ± 0.008
22,UAGUGAGUCACCUUGUCUGAGAGUUUAACA,0.0617 ± 0.013
23,UAGUGACACACCAUCUCUGAGAGAAUAACA,0.0218 ± 0.0057
24,UUCACUGUCACCUUCUCUGUGAGAUUUACA,0.158 ± 0.027

row,Sequence,pre-steady-state target cleavage rate
1,AUCACAGUCACCAUCUCUGAGAGAUUAACA,0.771 ± 0.036
2,UAGUCUGUCACCUUUUCUGAGAGAUUAACA,0.542 ± 0.029
3,UACACUCAGACCUUCUCUGAGAGAUUAAGA,0.0222 ± 0.0091
4,UAGUCUGUCACCGUUCUCUGAGAGAUUAACA,0.651 ± 0.041
5,UUCAGUGUCACCUUCUCUGAGAGAUUUUGA,0.161 ± 0.043
6,UUCACUGUCACCUGCUCUGAGAGAUUAACA,0.645 ± 0.031
7,UAGUGACAGACCUUCACUGAGAGUUUAACA,0.0305 ± 0.011
8,UACACUGUCACCUUCACUGUGAGAUUAACA,0.116 ± 0.015
9,AUGACUGUCACCUACUCUGAGAGAUUAACA,0.736 ± 0.042
10,AUCCCUGUCACCUUCUCUGAGAGAUUAACA,0.644 ± 0.051
11,UAGUCUGUCACCUUGUCUGAGAGAUUUUGA,0.197 ± 0.06
12,UAGUCUGUCACAUUCUCUGAGAGAUUAACA,0.607 ± 0.03
13,AUCACUGUCACCUUGUCUGAGAGAUUUUGA,1.4 ± 0.36
14,UUCACUGUCACCUUCUCUGAGAGUUUAUCA,0.27 ± 0.061
15,UUCACUGCCACCUUCUCUGAGAGAUUAACA,0.611 ± 0.023
16,UGCACUGUCACCUUCUCUGAGAGAUUAACA,0.726 ± 0.039
17,UAGAGUGUCACCUUCUCUGAGAGAUUAACA,0.72 ± 0.035
18,UAGUGUGUCACCUACUCUGAGAGAUUAACA,0.598 ± 0.054
19,UAGUGUCUCACCUUCACUGAGAGAUUAACA,0.276 ± 0.019
20,UAGUGACACAGCUUCUCUGAGAGUUUAACA,0.0412 ± 0.0084
21,UUCACUGUCACCUUCUCUGAGUAGAUUAACA,0.0213 ± 0.0063
22,UUCACCUGUCACCUUCUCUGAGAGAUUAACA,0.73 ± 0.033
23,UAGUGACUCACCUUCUCUGAGAGAUUAAGA,0.194 ± 0.031
24,UACACUGUCACCUUCACUGAGAGUUUAACA,0.356 ± 0.081

row,Sequence,pre-steady-state target cleavage rate
1,UAGUGACACACCUUCUCAGAGAGAUUAAGA,0.0233 ± 0.0077
2,UAGACUGUCACCCUUCUCUGAGAGAUUAACA,0.517 ± 0.042
3,AUCACUGAGACCUUCUCUGAGAGAUUAAGA,0.17 ± 0.033
4,AUGACUGUCACCUUCUCUGAGAGAUUAACA,0.771 ± 0.037
5,AUCACUGUCACCUUCAUCUGAGAGAUUAACA,0.275 ± 0.053
6,UACACUGUCACCUUCUGAGAGAGAUUUUGA,0.0616 ± 0.019
7,UAGUGUGUCAGCUUCUCUGAGAGAUUAACA,0.561 ± 0.032
8,AUCACUGUCACGUUCACUGAGAGAUUAACA,0.44 ± 0.025
9,AUCUACUGUCACCUUCUCUGAGAGAUUAACA,0.719 ± 0.041
10,UACAUCUGUCACCUUCUCUGAGAGAUUAACA,0.66 ± 0.027
11,AUCGACUGUCACCUUCUCUGAGAGAUUAACA,0.821 ± 0.059
12,UAGUGAGUCACCUACUCUGAGAGAUUAAGA,0.13 ± 0.021
13,UAGUCUCACACCUUCUCUGAGAGAUUAUGA,0.0207 ± 0.0066
14,AUCUCUGUCACCUUGUCUGAGAGAUUAACA,0.394 ± 0.06
15,UACACCGUCACCUUCUCUGAGAGAUUAACA,0.78 ± 0.04
16,UAGACUGUCACCUUCUCUGAGAGCAUUAACA,0.38 ± 0.025
17,AGUCACUGUCACCUUCUCUGAGAGAUUAACA,0.833 ± 0.057
18,UAGUCUCUCACCAUCUCUGAGAGAUUAACA,0.0365 ± 0.0075
19,UUCUCUGUGACCUUCUCUGAGAGAUUAACA,0.491 ± 0.023
20,UAGACACUCACCUUCUCUGAGAGAUUAUGA,0.141 ± 0.031
21,AUCACCUGUCACCUUCUCUGAGAGAUUAACA,0.742 ± 0.05
22,UAGUGACAGUGGAAGUCUGAGACAUAAACA,< 0.0001
23,UAGACUGUCACCUUCUCUGAGAGAUUUACA,0.369 ± 0.049
24,UAGUGACAGACCUUCUCUGAGAUAUUAACA,0.0437 ± 0.011
